Values joined by “and” are separate entries in the source; they are usually repeats but may differ in a detail not shown here. Equal entries are not always repeated. Among all 86,000 compounds or so, about 220 (0.26%) were called active.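 Rule for the calls: active = mean growth activity at or below -80% and every replicate also at or below -80%; inconclusive = mean at or below -80% but some replicate above -80%; inactive = mean growth activity above -80%.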 This excerpt belongs to a sample that is enriched for actives.

This test can be described thus: C. difficile growth inhibitors, primary screen, HTS (AID 1259249).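 Note: 0% = DMSO wells and -100% = levofloxacin 16 µg/mL wells.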 The following applies: Clostridium difficile clinical isolate growth, OD600, 24 h; hits give low values; screened at 16 µg/mL (by protocol).
Regarding `COCCNC(=O)C[C@H]1CC[C@@H]2[C@@H](COc3ccc(NC(=O)C4CCOCC4)cc3C(=O)N2C)O1`, the growth activity, negative = inhibition is -4.68% (inactive).

Take `O=C(C[C@H]1CC[C@H]2[C@@H](COC[C@@H](O)CN2CC2CCCC2)O1)NCC1CC1`: the growth activity, negative = inhibition is -1.93% (inactive).

For `O=C(CC1CC1)N1[C@@H](CO)[C@@H](c2ccccc2)C12CN(S(=O)(=O)c1ccccc1)C2`, the growth activity, negative = inhibition was 1.02% (inactive).

Consider `COCC(=O)N1CC[C@@H]2[C@@H](CO)Nc3ccc(-c4ccc(C(=O)N(C)C)cc4)cc3[C@@H]21`, for which the growth activity, negative = inhibition was -7.52% (inactive).

On to `CCCNC(=O)N1C[C@H](C)[C@@H](OC)CN(C)C(=O)c2ccc(NS(=O)(=O)CC(F)(F)F)cc2OC[C@@H]1C`, for which the growth activity, negative = inhibition was -2.19% (inactive).

Regarding `CCCC(=O)Nc1ccc2c(c1)C(=O)N(C)[C@H]1CC[C@@H](CC(=O)NCC(F)(F)F)O[C@@H]1CO2`, the growth activity, negative = inhibition was 4.45% (inactive).

Take `CC=Cc1ccc2n(c1=O)C[C@H]1[C@H](CO)[C@@H](C(=O)NCCc3cn(C)cn3)[C@@H]2N1C(=O)CC` (mixture of isomers): the growth activity, negative = inhibition is 1.45% (inactive).

For the molecule `Cc1ccc(-c2cnc3c(c2)C(=O)N([C@H](C)CO)C[C@H](C)[C@@H](CN(C)C(=O)c2cccc(F)c2)O3)cc1`, the growth activity, negative = inhibition was 0.45% (inactive).

`CNC(=O)C[C@H]1CC[C@H]2[C@H](COc3ccc(NC(=O)Nc4ccc(F)cc4)cc3C(=O)N2C)O1`: the growth activity, negative = inhibition was -3.32% (inactive).

For the molecule `C[C@@H]1CN([C@H](C)CO)S(=O)(=O)c2ccc(C3=CCCC3)cc2O[C@H]1CN(C)C(=O)CC1CC1`, the growth activity, negative = inhibition was 3.03% (inactive).

For `CO[C@H]1CN(C)C(=O)c2ccc(NC(=O)Nc3ccc(F)cc3)cc2OC[C@@H](C)NC[C@H]1C`, the growth activity, negative = inhibition was 0.388% (inactive).

As for `O=C(NC1CCCC1)N1CC(=O)N2[C@H](C1)[C@H](c1ccc(/C=C/c3ccccc3)cc1)[C@@H]2CO`, the growth activity, negative = inhibition was -1.1% (inactive).

Take `COc1ccc2c3c(n(C)c2c1)[C@H](CO)N(S(=O)(=O)c1ccc(C)cc1)CC31CCN(C(=O)c2ccccn2)CC1`: the growth activity, negative = inhibition was 3.65% (inactive).

On to `COCC(=O)N1CC(=O)N2[C@H](C1)[C@@H](c1ccc(C#Cc3cccc(OC)c3)cc1)[C@@H]2CO`, for which the growth activity, negative = inhibition was -20.7% (inactive).

Turning to `O=C(C[C@@H]1C=C[C@@H](NS(=O)(=O)c2ccccc2)[C@H](CO)O1)N1CCN(c2ccccc2)CC1`, the growth activity, negative = inhibition is 0.541% (inactive).

As to `COc1cccc(NC(=O)N2C[C@@H](O)COC[C@@H]3O[C@@H](CC(=O)NC4CCC4)CC[C@H]32)c1`, the growth activity, negative = inhibition is 5.76% (inactive).

As for `C[C@H]1CN([C@@H](C)CO)C(=O)c2cc(C#CC3CCCC3)cnc2O[C@@H]1CN(C)C(=O)Cc1ccccn1`, the growth activity, negative = inhibition was -9.22% (inactive).

As to `O=C(CN1CCOCC1)NCC[C@@H]1CC[C@@H](NC(=O)Nc2ccccc2)[C@H](CO)O1`, the growth activity, negative = inhibition is 0.549% (inactive).

Regarding `O=C(c1cccc(F)c1)N1CC[C@@H]2[C@H](CO)Nc3ccc(C#Cc4ccccc4)cc3[C@@H]21`, the growth activity, negative = inhibition was 0.292% (inactive).

Take `COc1ccc(NC(=O)Nc2ccc3c(c2)C(=O)N([C@@H](C)CO)C[C@H](C)[C@H](CN(C)Cc2ccc(C(F)(F)F)cc2)OCCCC[C@H](C)O3)cc1`: the growth activity, negative = inhibition was 0.631% (inactive).

With `COc1cccc(S(=O)(=O)N2[C@@H]3CNC[C@H]2C3c2ccc(-c3ccccc3OC)cc2)c1` (stereo partly drawn), the growth activity, negative = inhibition was 17.5% (inactive) and 1.35% (inactive).

With `CCCNC(=O)N(C)C[C@H]1Oc2ncc(-c3cccc(C#N)c3)cc2C(=O)N([C@@H](C)CO)C[C@@H]1C`, the growth activity, negative = inhibition is 2.18% (inactive).

Take `CCCC#Cc1ccc([C@@H]2[C@@H](C#N)N(C(=O)C3CC3)[C@H]2CO)cc1`: the growth activity, negative = inhibition is -16.8% (inactive).

Turning to `COC(=O)C[C@H]1C[C@H]2c3cc(NC(=O)Nc4ccccc4F)ccc3O[C@H]2[C@H](CO)O1`, the growth activity, negative = inhibition is 2.15% (inactive).

As to `COc1cccc(NC(=O)N[C@H]2C=C[C@H](CC(=O)NCc3ccccn3)O[C@@H]2CO)c1`, the growth activity, negative = inhibition was 6.26% (inactive).

`CN1c2ccc(-c3ccccc3F)cc2[C@H]2[C@H](CCN2C(=O)Nc2cc(F)ccc2F)[C@H]1CO`: the growth activity, negative = inhibition was 38.2% (inactive).

Consider `CN1CCN(C(=O)C[C@H]2CC[C@H]3[C@@H](COC[C@H](O)CN3CC3CCOCC3)O2)CC1`, for which the growth activity, negative = inhibition is -4.46% (inactive) and 6.12% (inactive).

Take `Cc1cccc(-c2ccc(C3[C@@H]4CN(C(=O)Nc5ccc(C(F)(F)F)cc5)C[C@H]3N4)cc2)c1` (stereo partly drawn): the growth activity, negative = inhibition was -94.2% (active) and -85.7% (active).

As for `CO[C@@H]1CN(C)C(=O)c2cc(NC(=O)C3CCC3)ccc2OC[C@H](C)N(Cc2ccccn2)C[C@H]1C`, the growth activity, negative = inhibition was -0.0418% (inactive).

`CN(C)C(=O)c1ccc(-c2ccc(C3[C@@H]4CN(C(=O)Nc5ccccc5)C[C@H]3N4)cc2)cc1` (stereo partly drawn): the growth activity, negative = inhibition was 4.58% (inactive).

Consider `CNC[C@H]1OCCCC[C@H](C)Oc2ccc(NC(=O)Nc3ccc(C(F)(F)F)cc3)cc2C(=O)N([C@H](C)CO)C[C@@H]1C`, for which the growth activity, negative = inhibition is 8.32% (inactive).

`C[C@@H]1CN([C@@H](C)CO)C(=O)Cc2cc(NC(=O)Nc3ccc(C(F)(F)F)cc3)ccc2O[C@H]1CN(C)Cc1ccc(C(=O)O)cc1`: the growth activity, negative = inhibition is 4.68% (inactive).

As for `O=C(C1CCCCC1)N1C[C@@H]2N[C@H](C1)C2c1ccc(-c2cccc(F)c2)cc1` (stereo partly drawn), the growth activity, negative = inhibition was 56.1% (inactive) and 10.9% (inactive).

Regarding `O=S(=O)(N[C@H]1CC[C@@H](CCNS(=O)(=O)c2ccccc2Cl)O[C@@H]1CO)c1ccccc1`, the growth activity, negative = inhibition was -8.16% (inactive).

With `CO[C@@H]1CN(C)C(=O)c2cc(NC(=O)C3CC3)ccc2OC[C@@H](C)N(C(=O)c2ccccc2F)C[C@@H]1C`, the growth activity, negative = inhibition is -0.472% (inactive).

On to `CC(C)NC(=O)N1[C@@H]2CN(C(=O)C3CCCCC3)c3ccccc3[C@@H]2[C@@H]1CO`, for which the growth activity, negative = inhibition was -5.28% (inactive).

Turning to `C/C=C/c1ccc([C@H]2[C@@H](CO)N(C(=O)CC)[C@H]2CN(C)C(=O)C2CC2)cc1`, the growth activity, negative = inhibition is -2.06% (inactive).

With `COc1ccc(S(=O)(=O)N2CC[C@@H]3[C@H](CO)Nc4ccc(C#Cc5cccc(OC)c5)cc4[C@@H]32)cc1`, the growth activity, negative = inhibition is 47.9% (inactive).

With `COc1ccccc1CN1CC[C@@H]2[C@@H](CO)Nc3ccc(C#Cc4ccccc4)cc3[C@@H]21`, the growth activity, negative = inhibition was -94.5% (active).

On to `COc1cccc(NC(=O)N(C)C[C@H]2Oc3cc(/C=C/c4ccccc4)ccc3S(=O)(=O)N([C@H](C)CO)C[C@@H]2C)c1`, for which the growth activity, negative = inhibition is 5.84% (inactive).

As for `C[C@H](CO)N1C[C@H](C)[C@@H](CN(C)C(=O)C2CCC2)Oc2cc(C3=CCCCC3)ccc2S1(=O)=O`, the growth activity, negative = inhibition is -7.06% (inactive).

Turning to `C/C=C/c1ccc([C@@H]2[C@@H](CO)N(C(=O)c3ccccc3)C23CN(C(C)=O)C3)cc1`, the growth activity, negative = inhibition was -2.56% (inactive).

Take `O=C(c1ccncc1)N1C[C@H]2[C@@H](c3ccccc31)[C@H](CO)N2Cc1ccc(F)cc1`: the growth activity, negative = inhibition was -10.6% (inactive).

Values taken from PubChem BioAssay AID1259249 (Broad Institute, 2017).
